# Assay results reported in PubChem BioAssay AID588579 (National Center for Advancing Translational Sciences (NCATS), 2011).
# About 2,200 (0.55%) of roughly 400,000 compounds were called active. Not shown: some 1% with an inconclusive outcome. The call rests on the fitted dose curve; in most records, active means well fitted inhibition curve with a large enough effect; inconclusive means small, poorly fitted or top-dose-only effect, or another doubt; inactive means no such curve, though single readings can be large or run the other way. The sample as a whole holds a higher share of actives than the screen did.
# Molecular target: DNA polymerase kappa (Homo sapiens) (UniProt Q9UBT6)
# Sequence (Q9UBT6 whole entry, looked up): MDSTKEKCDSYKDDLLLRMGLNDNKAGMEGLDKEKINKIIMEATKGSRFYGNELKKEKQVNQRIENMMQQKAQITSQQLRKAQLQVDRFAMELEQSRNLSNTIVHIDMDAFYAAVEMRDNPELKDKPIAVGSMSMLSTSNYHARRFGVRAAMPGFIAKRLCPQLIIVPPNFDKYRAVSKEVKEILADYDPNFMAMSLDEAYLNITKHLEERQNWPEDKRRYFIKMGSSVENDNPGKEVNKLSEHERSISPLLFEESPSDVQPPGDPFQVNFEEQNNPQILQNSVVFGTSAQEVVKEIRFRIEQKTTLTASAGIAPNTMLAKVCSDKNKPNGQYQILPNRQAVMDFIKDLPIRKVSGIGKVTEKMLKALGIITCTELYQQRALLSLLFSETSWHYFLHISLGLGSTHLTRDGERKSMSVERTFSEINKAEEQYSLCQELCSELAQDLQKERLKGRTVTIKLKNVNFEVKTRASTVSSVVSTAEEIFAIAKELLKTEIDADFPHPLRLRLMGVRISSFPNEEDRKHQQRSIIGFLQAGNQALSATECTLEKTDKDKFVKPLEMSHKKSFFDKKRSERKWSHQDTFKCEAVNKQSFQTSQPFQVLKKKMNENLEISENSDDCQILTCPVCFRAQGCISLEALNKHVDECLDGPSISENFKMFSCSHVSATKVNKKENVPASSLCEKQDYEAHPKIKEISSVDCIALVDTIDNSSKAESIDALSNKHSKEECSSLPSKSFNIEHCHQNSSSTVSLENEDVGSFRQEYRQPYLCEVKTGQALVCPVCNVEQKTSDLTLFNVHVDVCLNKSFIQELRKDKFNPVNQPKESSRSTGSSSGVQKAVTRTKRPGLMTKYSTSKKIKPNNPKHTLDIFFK
# Test: qHTS for Inhibitors of Polymerase Kappa
# Conditions: purified Pol kappa, fluorescent DNA synthesis assay, 10 min; series mostly up to 107 µM; activity, negative = inhibition: at the top concentration
# Method: The processing and repair of DNA interstrand crosslinks (ICL) in eukaryotic cells are extremely complex, potentially involving multiple DNA repair and damage tolerance pathways, including homologous recombination, nucleotide excision repair, translesion synthesis (TLS), and cell cycle checkpoints.
# To that end, in a collaboration between the Oregon Health & Science University and the NIH Chemical Genomics Center a 1536-well high-throughput screen was developed. This fluorescent screen was assayed against the NIH Molecular Libraries Small Molecule Repository (MLSMR) to discover inhibitors of Pol Kappa.
# NIH Chemical Genomics Center [NCGC]
# NIH Molecular Libraries Probe Centers Network [MLPCN]
# Assay Submitter (PI): Stephen Lloyd, Oregon Health & Science University
# Three microliters of reagents (buffer in column 3 and 4 as negative control and 10 nM Pol kappa in columns 1, 2, and 5-48) were dispensed into a 1536-well black solid-bottom plate. Compounds (23 nL) were transferred via Kalypsys pin tool equipped with 1536-pin array. The plates were then incubated for 15 min at room temperature, and 1 uL substrate (50 nM final concentration) were then added to start the reaction and kinetically read twice at 0 min and 10 min on the Viewlux reader
# On the % scale 0 is the no-effect control and ±100 the full control effect; potency means the concentration at half of the fitted maximal effect.
Structure (SMILES),"activity, negative = inhibition",Potency
Cc1nc2cnc(Oc3cccc(Cl)c3)nc2n(C2CC2)c1=O,-4.2% [at 60.1 µM] (inactive),
COc1cccc(N2CC(NC(=O)/C=C\c3ccccc3)CC2=O)c1 (stereo unspecified),-8.26% [at 60.1 µM] (inactive),
c1ccc2c(Nc3ccncc3)nc(-c3ccoc3)nc2c1,,28.2 µM (active)
CC(C)[C@H]1CC[C@@H](C)C[C@H]1O,-5.92% [at 19.4 µM] (inactive),
O=C(O)C1=C/C(=C/C=[N+]2c3cc(O)c(O[C@H]4OC(CO)[C@@H](O)[C@@H](O)[C@@H]4O)cc3C[C@@H]2C(=O)[O-])C[C@H](C(=O)O)N1 (stereo partly specified),-14.2% (inactive),
CCC(=O)Nc1cccc(C2=NOC3(C2)C[C@@H](C(N)=O)N(C(=O)c2cc([N+](=O)[O-])cc([N+](=O)[O-])c2C)C3)c1 (stereo partly specified),-5.6% (inactive),
Cc1cccc(C(=O)NC(=S)N2CCN(c3ccc([N+](=O)[O-])cc3)CC2)c1,-12.7% (inactive),
Cc1cc(C)c2nc(-c3cccnc3)cc(C(=O)Nc3ccc(S(=O)(=O)Nc4onc(C)c4C)cc3)c2c1,-13.6% (inactive),
CC1=C(/C=C/C(C)=C/C=C/C(C)=C/C=C/C=C(C)/C=C/C=C(C)/C=C/C(=O)[C@]2(C)C[C@@H](O)CC2(C)C)C(C)(C)C[C@H](O)C1,-16.6% [at 60.1 µM] (inactive),
Cc1csc(-c2nc3ccccc3n2C)n1,-4.55% [at 19.4 µM] (inactive),
C=C1c2c(Cl)ccc(O)c2C(O)=C2C(=O)[C@]3(O)C(O)=C(C(N)=O)C(=O)[C@@H](N(C)C)[C@@H]3[C@@H](O)C12 (stereo partly specified),,3.98 µM (active)
COc1cc(NS(=O)(=O)c2ccc3c(c2)OCC(C(=O)N2CCCC2)O3)cc(OC)c1 (stereo unspecified),-3.15% (inactive),
Nc1ccc(/C=C/c2ccnc3ccccc23)c([N+](=O)[O-])c1,-5.61% (inactive),
Cc1ccc(C)c(Nc2nnc(-c3ccc(C)c(S(=O)(=O)N4CCCCC4)c3)c3ccccc23)c1,,79.4 µM (active)
COc1ccccc1C(=O)NC(=O)COC(=O)c1ccco1,4.84% (inactive),
COc1cc(OC)c(OC)cc1/C=C1\C=Cc2ccccc21,-11.4% (inactive),
C=C1C(=CC=C2CCC[C@@]3(C)[C@@H]2CC[C@H]3[C@H](C)CCCC(C)C)C[C@@H](O)C[C@@H]1O,-13.8% [at 19.4 µM] (inactive),
O=C(Nc1cccc(C(F)(F)F)c1)c1cc(Br)cc(Br)c1O,-0.617% [at 19.4 µM] (inactive),
C=C(C)C1CC=C(C)C(O)C1 (stereo unspecified),-10.7% [at 60.1 µM] (inactive),
Cc1csc[n+]1CCC1CCCCC1,-13.7% (inactive),
CC(C)(O)c1ccccc1CC[C@H](SCC1(CC(=O)O)CC1)c1cccc(/C=C/c2ccc3ccc(Cl)cc3n2)c1,-3.16% [at 19.4 µM] (inactive),
O=[N+]([O-])c1cccc(/C([O-])=C(/C(=S)Nc2ccccc2F)[n+]2ccccc2)c1,0.0734% (inactive),

Structure (SMILES),"activity, negative = inhibition",Potency
CN1C(=O)/C(=C/c2ccco2)SC1=Nc1cccc(C(=O)O)c1,,20 µM (active)
COCCn1c(=O)c(-c2ccc(OC)cc2)nc2cnc(Oc3cccc(Cl)c3)nc21,-1.11% [at 60.1 µM] (inactive),
COc1ccc(NC(=O)COCc2cc(-c3ccco3)on2)cc1,-8.34% [at 60.1 µM] (inactive),
Cc1ccc(Cc2cnc(N)s2)o1,,15.8 µM (active)
CC(C)(C)C1C/C(=C/c2ccco2)C(=O)/C(=C/c2ccco2)C1 (stereo unspecified),-25% (inactive),
O=C(/C=C/c1cccc(F)c1)NC1CC1,10.9% [at 19.4 µM] (inactive),
O=C(CSC(=S)N1CCOCC1)c1cc(Br)cc(Br)c1O,,79.4 µM (active)
COc1ccc(OC)c2sc(N3CCN(C(=O)C4COc5ccccc5O4)CC3)nc12 (stereo unspecified),0.367% [at 60.1 µM] (inactive),
CCNc1ncc2nc(CCc3ccccc3)c(=O)n(-c3ccc(OC)cc3)c2n1,-19% [at 60.1 µM] (inactive),
Cc1cccc(NC(=O)COC(=O)c2ccccc2OCc2cccc(Br)c2)c1,-5.63% (inactive),
COc1ccc(CC(N)C(=O)NC2C(O)[C@H](n3cnc4c(N(C)C)ncnc43)O[C@@H]2CO)cc1 (stereo partly specified),3.17% [at 19.4 µM] (inactive),
COc1ccc(-c2oc3ncnc(NCCCO)c3c2-c2ccc(OC)cc2)cc1,-15.8% (inactive),
COc1ccc2c3c1OC1CC(O)C=C[C@@]31CCN(C)C2 (stereo partly specified),-10.1% [at 60.1 µM] (inactive),
COc1ccc2c(=O)cc(-c3ccccc3)oc2c1O,-8.18% [at 19.4 µM] (inactive),
O=c1/c(=C/c2ccc(CNS(=O)(=O)c3ccccc3)o2)sc2n1CCN=2,3.56% [at 60.1 µM] (inactive),
Cc1cccc(CNc2ccnc(-c3cccnc3)n2)c1,-9.88% [at 60.1 µM] (inactive),
O=C1CSC(=S)N1/N=C/c1ccc(O)c([N+](=O)[O-])c1,,28.2 µM (active)
Cc1ccc(C(=O)N/C(=C\c2ccco2)C(=O)NC2CCS(=O)(=O)C2)cc1 (stereo unspecified),-2.02% (inactive),
CCCCC/C=C\CC1OC1CCCCCCCC(=O)O (stereo unspecified),-0.735% [at 19.4 µM] (inactive),
O=P(O)(O)C(O)c1ccc2ccccc2c1 (stereo unspecified),8.31% [at 19.4 µM] (inactive),
Clc1cccc[n+]1CCCC[n+]1ccccc1Cl,,inactive
NC[C@@H]1O[C@H](O[C@@H]2[C@H](O[C@@H]3O[C@H](CO)[C@@H](COC[C@H]4O[C@@H](CN)[C@@H](O)[C@@H](O)[C@@H]4N)[C@@H]3O)[C@@H](O)[C@@H](N)C[C@H]2N)[C@@H](N)[C@H](O)[C@@H]1O,-0.462% [at 12 µM] (inactive),

Structure (SMILES),"activity, negative = inhibition",Potency
OCC(CO)NC1C[C@](O)(CO)[C@@H](O)[C@H](O)[C@H]1O (stereo partly specified),-3.61% [at 60.1 µM] (inactive),
COc1ccc(-c2ccnc(SCC(=O)N3CCOCC3)n2)cc1,-3.52% (inactive),
Brc1ccc(C2=NCCC(c3ccccc3)O2)cc1 (stereo unspecified),-13.9% (inactive),
O=c1c(-c2ccc3c(c2)OCCO3)c(C(F)(F)F)oc2cc(O)cc(O)c12,-13.6% (inactive),
Cc1csc(NCC(=O)c2c[nH]c3ccccc23)n1,-40.6% (inactive),
CCOc1cccc2c1N[C@@H](c1ccc(C(=O)O)cc1)[C@H]1CC=C[C@@H]21,,3.98 µM (active)
Cc1cc(C)c2nc(SCC(=O)N(C)C3CCS(=O)(=O)C3)cc(C)c2c1 (stereo unspecified),1.73% [at 60.1 µM] (inactive),
COc1c2c(cc3occ(-c4ccc5c(c4)OCO5)c(=O)c13)OC(C)(C)C=C2,-13.4% [at 60.1 µM] (inactive),
Cc1ccc(Cn2cnc3c(cnn3C(C)(C)C)c2=O)c(F)c1,-5.83% (inactive),
CC[C@]1([C@H]2O[C@@H]([C@@H]3O[C@](O)(CO)[C@@H](C)C[C@H]3C)C[C@H]2C)CC[C@@H]([C@]2(C)CC[C@@]3(C[C@@H](O)[C@@H](C)[C@@H]([C@H](C)[C@H](OC)[C@H](C)C(=O)O)O3)O2)O1,-5.79% [at 19.4 µM] (inactive),
O=C(Nc1ccccc1)c1ccccc1OCc1ccccc1,-8.48% (inactive),
O=C(O)c1ccc(/C=C2/SC(=S)N(c3cccc(C(F)(F)F)c3)C2=O)cc1,-8.36% [at 12 µM] (inactive),
Cc1cc(N(C)C)nc(Cl)n1,-8.53% [at 12 µM] (inactive),
Cc1cc(/C=N/Nc2ccc([N+](=O)[O-])cn2)c(C)n1-c1cccc(C(=O)O)c1,,70.8 µM (active)
Brc1cccc[n+]1Cc1cccc(C[n+]2ccccc2Br)c1,-18.2% (inactive),
N#Cc1cccc(-c2nc3cnc(N4CCNCC4)nc3n(C3CC3)c2=O)c1,-9.7% [at 60.1 µM] (inactive),
COc1ccc(OC)c(NC(=O)/C=C/c2ccc(C)o2)c1,-20.5% (inactive),
CCCCCCCNc1ccc(/C=C/c2ccnc3ccccc23)cc1,-22.4% (inactive),
Cc1cccc(NC(=O)CSc2nc(-c3ccco3)cc(C(F)(F)F)n2)c1C,0.715% (inactive),
C=CC(=O)c1ccc2ccccc2c1,7.32% [at 19.4 µM] (inactive),
COc1ccc(Cc2nnc(NC(=O)Cc3cccs3)s2)cc1,,14.1 µM (active)
O=C1/C(=C\c2ccc([N+](=O)[O-])cc2)CS(=O)(=O)C/C1=C/c1ccc([N+](=O)[O-])cc1,,79.4 µM (active)

Structure (SMILES),"activity, negative = inhibition",Potency
CCCN1C(=O)C(NS(=O)(=O)c2ccc(N)cc2)(C(F)(F)F)C(C(=O)OC)=C1C (stereo unspecified),-9.7% (inactive),
CN1CCCC1CCO[C@@](C)(c1ccccc1)c1ccc(Cl)cc1 (stereo partly specified),0.404% [at 60.1 µM] (inactive),
CCOc1ccccc1/C=c1\sc2nc(-c3ccco3)nn2c1=O,,89.1 µM (active)
Nc1ncn(C2OC(CO)C(O)C2O)c(=O)n1 (stereo unspecified),0% [at 60.1 µM] (inactive),
C/C=C/NNC(=O)Cc1ccc(OC)cc1,8.17% (inactive),
Cc1ccc(C(=O)O)cc1-c1ccc(/C=C2\SC(=O)N(CC(=O)Nc3ccc4c(c3)OCO4)C2=O)o1,,28.2 µM (active)
COc1cccc(Nc2ncc3ncc(=O)n(C4CC4)c3n2)c1,-2.43% [at 60.1 µM] (inactive),
Clc1ccccc1CSc1nnc(-c2ccco2)c(-c2ccco2)n1,,35.5 µM (active)
CSc1nnc(SCc2nc3sc(C(=O)O)c(C)c3c(=O)[nH]2)s1,,25.1 µM (active)
COc1cccc(-c2nc(Nc3ccncc3)c3ccccc3n2)c1,-8.84% [at 60.1 µM] (inactive),
COc1ccccc1C(=O)N/C(=C/c1ccco1)C(=O)Nc1ccc(C(=O)O)cc1,,50.1 µM (active)
COCOc1cc(O)c(C(=O)/C=C/c2ccc(OCOC)c(OCOC)c2)c(OCOC)c1,8.25% (inactive),
Oc1c(C(c2ccccc2Cl)N2CCOCC2)sc2nc(-c3ccco3)nn12 (stereo unspecified),-5.77% [at 60.1 µM] (inactive),
O=c1cc(-c2ccc(O)cc2)oc2c(-c3cc(-c4cc(=O)c5c(O)cc(O)cc5o4)ccc3O)c(O)ccc12,,26.7 µM (active)
O=C(O)C(O)[C@@](O)(Cc1ccc(O)cc1)C(=O)O (stereo partly specified),-7.48% [at 60.1 µM] (inactive),
COc1ccc(-c2nc3cnc(Oc4ccccc4)nc3n(Cc3cccs3)c2=O)cc1,0.602% [at 60.1 µM] (inactive),
CCN1CCN(C(=O)C2CCN(S(=O)(=O)c3cc(Cl)ccc3Cl)CC2)CC1,-1.71% (inactive),
CN1CCN(C(=O)c2cnn(-c3ccccc3)c2NC(=O)c2ccc([N+](=O)[O-])cc2)CC1,-13.2% (inactive),
O=C1C[C@H]2C=CCc3cccc(c32)CN1Cc1ccccc1,11.4% (inactive),
O=S(=O)(c1cc(Cl)ccc1Cl)N1CCN(Cc2ccco2)CC1,-8.66% (inactive),
